Measurements: PubChem BioAssay AID720490 (Broad Institute, 2013)
Potency and affinity values are given separately. Activity calls are given as the source filed them.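 How the source made its calls: active means compound whose fitted half-maximal concentration for signal loss stays within twice its top tested dose in every run; inconclusive means runs not all active and not all inactive; inactive means every run inactive.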

Experiment: Shn3 3'UTR reporter signal decrease – cell-based, Clone20 osteoblasts, firefly luciferase, cherry-pick, set 2, Schnurri-3 inhibitor project, dose response (AID 720490)
Conditions: Clone20 osteoblast Shn3 3'UTR firefly luciferase, 24 h; series mostly up to 35 µM

outcome, inactive:
CCN(CC)Cc1c(O)ccc2c1O/C(=C\C=C\c1ccccc1)C2=O, CCOC(=O)c1cn(CC(=O)Nc2cccc(Cl)c2C)nn1, O=C1S/C(=C\c2ccc(N3CCOCC3)o2)C(=O)N1Cc1c(F)cccc1Cl, CCOC(=O)Cn1c(S(=O)(=O)Cc2ccccc2Cl)nc(-c2ccccc2)c1-c1ccccc1
